Experimental findings from PubChem BioAssay (Tox21) are described below.

Unmarked numbers belong to inactive results. Inconclusive results are not listed. The source made the active and inactive calls. Unless noted, calls follow the shape of the dose curve; as a rule, active = well fitted curve in the direction sought with a large enough effect in the repeat runs; inconclusive = weak or mixed curves; inactive = no such curve, though single readings can be large; an effect the other way counts as inactive or inconclusive.

Experiment [1] is described as follows: qHTS assay to identify small molecule agonists of H2AX (AID 1224845; active = well fitted activation curve with a large enough effect in the signal ratio in the repeat runs, not every such curve was filed as active; the % refers to the signal ratio). In short, it runs like this: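 Wild-type CHO-K1 cells plated overnight, then exposed 3 hr at 37C to compounds at 15 concentrations (0.76% DMSO). Lysed, then HTRF anti-pH2AX(S139)-cryptate/anti-H2AX-d2 detection after 24 hr at room temperature; emissions 665 and 620 nm.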
A general note: qHTS replaces the single test concentration by a dilution series.

Experiment [2] in a line: qHTS assay to identify small molecule agonists of the hypoxia (HIF-1) signaling pathway (AID 1224846; active = well fitted activation curve with a large enough effect in the signal ratio in the repeat runs, not every such curve was filed as active; the % refers to the signal ratio). In outline:
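Reporter induction in HRE-bla ME-180 cells is taken as agonism: cells sit 5 hrs after plating, receive compounds or DMSO only, incubate 17 hrs at 37C under 5% CO2, and are loaded with CCF4-AM for beta-lactamase FRET measurement.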

The nature of experiment [3]: qHTS assay to identify small molecule agonists of H2AX - cell viability counter screen (AID 1224847; calls by dose curve; also: nearly all actives have a fitted effect of over 30% in size; also: potency is read from the fitted curve at half-maximal effect). In outline: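 Wild-type CHO-K1 cells (10% FBS medium) were plated overnight at 37C, exposed to compounds at 15 concentrations for 3 hr at 37C (0.76% DMSO final), and viability was read as CellTiter-Glo luminescence after 30 min at room temperature.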
Experiment [4] is described as follows: qHTS RealTime-Glo MT Cell Viability Assay in HepG2 cells - 24 hour (AID 1224867). Also: nearly all actives have a fitted effect of over 50% in size. In outline:
(§1)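 Compound treatment began 5 h after plating HepG2 cells (600/well) with NanoLuc luciferase and prosubstrate. Plates stayed at 37 C for 40 h; luminescence was captured at six time points, 0 h through 40 h.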

Experiment [5] in a line: qHTS RealTime-Glo MT Cell Viability Assay in HEK293 cells - 32 hour (AID 1224868). Also: top concentration of the series differs between compounds; nearly all actives have a fitted effect of over 50% in size. In outline: (§2)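 Quantitative high-throughput screen of the Tox21 10K library in HEK293: cells and RealTime-Glo reagents plated together, compound added at 5 h, luminescence monitored through 40 h at 37 C.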
Experiment [6] in a line: A CellTox Green Cytotoxicity Assay to monitor cytotoxicity in HEK293 cells - 0 hour (AID 1224869). Also: nearly all actives have a fitted effect of over 50% in size. In short, it runs like this: (§3)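 Tox21 screen in HEK293: membrane-impermeant cyanine dye fluoresces on binding dead-cell DNA; compound pinned 5 h post-seeding, plates held at 37 C, signal read repeatedly through 40 h.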
The nature of experiment [7]: qHTS RealTime-Glo MT Cell Viability Assay in HepG2 cells - 40 hour (AID 1224870). Also: nearly all actives have a fitted effect of over 50% in size. In short, it runs like this: (§4)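 HepG2 cells mixed with RealTime-Glo MT reagents (NanoLuc plus cell-permeant prosubstrate) were seeded at 600 cells/well, incubated 5 h at 37 C/5% CO2, then pinned with compounds in DMSO; nonlytic luminescence tracked viability during 40 h treatment.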
Experiment [8] is described as follows: A CellTox Green Cytotoxicity Assay to monitor cytotoxicity in HEK293 cells - 40 hour (AID 1224871). Also: nearly all actives have a fitted effect of over 45% in size. In outline:
as §3

Experiment [9] in a line: qHTS RealTime-Glo MT Cell Viability Assay in HEK293 cells - 16 hour (AID 1224872). In short, it runs like this: as §2
Experiment [10] can be described thus: qHTS RealTime-Glo MT Cell Viability Assay in HepG2 cells - 8 hour (AID 1224873). Also: nearly all actives have a fitted effect of over 55% in size. In outline:
as §4

Experiment [11] in a line: qHTS RealTime-Glo MT Cell Viability Assay in HEK293 cells - 40 hour (AID 1224874). Also: nearly all actives have a fitted effect of over 50% in size. To be noted: RealTime-Glo luminescence; max response: active compounds read low. In outline: (§5)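 HEK293 + NanoLuc + prosubstrate, 600 cells/well; 5 h, 37 C/5% CO2; compound 23 nL in DMSO by pintool; 37 C; luminescence read at 0, 8, 16, 24, 32 and 40 h time points.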
Experiment [12] can be described thus: A CellTox Green Cytotoxicity Assay to monitor cytotoxicity in HEK293 cells - 24 hour (AID 1224875). Also: series mostly up to about 77 µM; nearly all actives have a fitted effect of over 45% in size. In short, it runs like this: as §3
Experiment [13] in a line: A CellTox Green Cytotoxicity Assay to monitor cytotoxicity in HepG2 cells - 16 hour (AID 1224876). Also: nearly all actives have a fitted effect of over 45% in size. In short, it runs like this: (§6)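 Measurements at 0, 8, 16, 24, 32 and 40 h of treatment captured CellTox Green fluorescence in HepG2 cells that had been co-plated with reagent and preincubated 5 h at 37 C/5% CO2.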
Experiment [14] is described as follows: qHTS RealTime-Glo MT Cell Viability Assay in HepG2 cells - 32 hour (AID 1224877). Also: nearly all actives have a fitted effect of over 55% in size. In short, it runs like this:
as §1

Experiment [15] in a line: A CellTox Green Cytotoxicity Assay to monitor cytotoxicity in HepG2 cells - 24 hour (AID 1224878). Also: nearly all actives have a fitted effect of over 45% in size. In short, it runs like this:
as §6

Experiment [16] is described as follows: A CellTox Green Cytotoxicity Assay to monitor cytotoxicity in HepG2 cells - 40 hour (AID 1224879). Also: nearly all actives have a fitted effect of over 40% in size. In short, it runs like this: as §6
A short description of experiment [17]: A CellTox Green Cytotoxicity Assay to monitor cytotoxicity in HEK293 cells - 32 hour (AID 1224881). Also: nearly all actives have a fitted effect of over 40% in size. In short, it runs like this:
as §3

Experiment [18] in a line: qHTS RealTime-Glo MT Cell Viability Assay in HEK293 cells - 0 hour (AID 1224880). In short, it runs like this:
as §5
% is scaled to controls: 0 for no effect and ±100 for the full control effect.

As for `CC1(C)[C@H]2CC[C@]1(C)[C@H](O)C2`, the Potency entry in experiment [1], in experiment [4], in experiment [5], in experiment [6], in experiment [7] and in experiment [8] was “inactive” each time. Moreover, the Potency entry in experiment [9], in experiment [10], in experiment [12], in [13], in [14] and in [15] was “inactive” in each case. The Potency entry in experiment [16] and in experiment [17] was “inactive” each time. In experiment [2], the compound was classed as inactive. Moreover, in experiment [3], the Potency is 1600 nM (active). In addition, in experiment [11], the max response was -5.57%.
Turning to `COc1ccc(C(C)=O)cc1`, the Potency result in [1], in experiment [3], in experiment [4], in experiment [5], in experiment [6] and in experiment [7] was “inactive” in each case. In addition, the Potency entry in experiment [8], in experiment [9], in [10], in [12], in [13] and in experiment [14] was “inactive” each time. Also, the Potency entry in [15], in experiment [16], in [18] and in [17] was “inactive” throughout. Besides, the result in experiment [2] was inactive. Besides, the max response in [11] is 21.1%.
Take `NCCCN(CCO)CCO`: the Potency result in [1], in experiment [3], in experiment [4], in experiment [5], in experiment [6] and in experiment [7] was “inactive” throughout. Further, the Potency entry in experiment [8], in experiment [9], in experiment [10], in [12], in [13] and in [14] was “inactive” each time. The Potency entry in experiment [15], in experiment [16], in [18] and in [17] was “inactive” in each case. For the same compound, the outcome in experiment [2] was inactive. Further, the max response in experiment [11] is -7.84%.
As to `CC(=O)SCc1ccco1`, the Potency result in [1], in experiment [3], in experiment [4], in experiment [5], in experiment [6] and in experiment [7] was “inactive” each time. Moreover, the Potency result in [8], in experiment [9], in experiment [10], in [12], in [13] and in experiment [14] was “inactive” throughout. Also, the Potency entry in [15], in experiment [16], in experiment [18] and in experiment [17] was “inactive” throughout. The compound was classed as inactive in experiment [2]. Also, the max response in experiment [11] was 13.4%.
Turning to `N#CCc1cccc(C(F)(F)F)c1`, the Potency entry in experiment [1], in [3], in experiment [4], in [5], in [6] and in [7] was “inactive” throughout. In addition, the Potency entry in [8], in experiment [9], in [10], in experiment [12], in experiment [14] and in experiment [15] was “inactive” in each case. The Potency result in [16], in [18] and in experiment [17] was “inactive” each time. The call in [2] was inactive. For the same compound, the max response in experiment [11] was 10.3%.
As to `Cc1c(Cn2ccnc2)c2ccccc2n1CCC(=O)O`, the Potency result in [1], in [3], in experiment [4], in experiment [5], in experiment [6] and in experiment [7] was “inactive” throughout. The Potency entry in experiment [8], in [9], in experiment [10], in experiment [12], in experiment [13] and in experiment [14] was “inactive” throughout. Further, the Potency entry in experiment [15], in [16], in experiment [18] and in [17] was “inactive” each time. The outcome in experiment [2] was inactive. In [11], the max response was 4.63%.
Regarding `N#Cc1cc2ccccc2c2ccccc12`, the Potency result in experiment [1], in experiment [3], in experiment [4], in experiment [5], in experiment [6] and in [7] was “inactive” in each case. The Potency entry in experiment [8], in experiment [9], in experiment [10], in experiment [12], in experiment [14] and in experiment [15] was “inactive” throughout. The Potency entry in experiment [16], in [18] and in [17] was “inactive” in each case. Also, the compound was called inactive in experiment [2]. Also, the max response in [11] is -18.9%.
